From PubChem
Mcl-1 Bim block – inhibitors of Bim-Mcl-1 interaction, human; AID 1009; Q07820; 190,000 compounds, 0.1% hits; inhibition, % at 10 µM; Bead-based flow cytometry, Bim peptide-Mcl-1 binding; in the data active = inhibition above about 40%;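 also: 0% = no compound tracer wells and 100% = peptide blocker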
Target sequence (Q07820 whole entry, looked up): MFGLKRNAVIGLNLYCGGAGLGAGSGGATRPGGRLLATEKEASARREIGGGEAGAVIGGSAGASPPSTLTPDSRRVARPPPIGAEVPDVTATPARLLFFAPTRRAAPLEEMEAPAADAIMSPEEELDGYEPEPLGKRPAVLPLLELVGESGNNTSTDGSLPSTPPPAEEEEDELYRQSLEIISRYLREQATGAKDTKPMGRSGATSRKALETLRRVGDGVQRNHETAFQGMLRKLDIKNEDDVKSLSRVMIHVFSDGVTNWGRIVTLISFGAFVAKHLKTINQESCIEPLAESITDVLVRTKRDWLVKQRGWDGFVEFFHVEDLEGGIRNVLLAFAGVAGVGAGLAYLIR
Bcl-xL primary – inhibitors of human Bcl-xL. AID 2129. 320,000 compounds, 0.7% hits. inhibition, % at 10.9 µM. GST-Bcl-xL / FITC-Bim BH3 peptide fluorescence polarization;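 active = inhibition above the mean of all tested compounds plus 3 SD, cutoff set per campaign, cut at about 30% in these data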;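 also: 0% = DMSO wells and 100% = unlabeled Bim-BH3 peptide competitor; inhibitors lower millipolarization by displacing the labeled peptide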
Target sequence (Q07817 whole entry, looked up): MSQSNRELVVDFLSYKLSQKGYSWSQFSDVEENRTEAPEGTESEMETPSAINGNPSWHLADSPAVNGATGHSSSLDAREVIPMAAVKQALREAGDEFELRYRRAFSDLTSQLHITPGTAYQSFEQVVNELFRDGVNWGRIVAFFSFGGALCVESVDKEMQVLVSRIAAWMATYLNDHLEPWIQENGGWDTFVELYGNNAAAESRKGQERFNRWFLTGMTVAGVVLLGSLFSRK
Mcl1 Noxa PPI – Mcl-1/Noxa interaction inhibition. TR-FRET Mcl-1/Noxa peptide binding, 2 h. AID 1022. Q07820. inhibition, % at 21.7 µM. 220,000 compounds, 1.5% hits;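 active = compounds that cut the protein-peptide binding signal by more than 50% relative to plate controls in a single-dose test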;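 also: His-tagged Mcl-1 with rhodamine Noxa BH3 peptide and terbium anti-His antibody; 0% = Mcl-1 plus Noxa peptide wells and 100% = peptide-only wells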
Mcl1 Bid PPI – Mcl-1/Bid interaction inhibition. AID 1021. TR-FRET Mcl-1/Bid-Dy647 peptide binding, 1536-well. inhibition, % at 21.7 µM. 220,000 compounds, 0.97% hits;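 active = compounds that cut the binding signal by more than half at the single screening dose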;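 also: His-tagged Mcl-1 with europium anti-His antibody binding Bid BH3 peptide; 0% = Mcl-1 plus peptide wells and 100% = peptide-only wells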
GLD-1 RNA inh – GLD-1-TGE RNA interaction inhibition (C. elegans). purified GLD-1 + fluorescein TGE RNA, fluorescence polarization. 320,000 compounds, 0.44% hits. inhibition, % at 5.96 µM;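 active = percent inhibition above a per-plate cutoff, the plate mean of test compounds plus 3 SD, cut at about 30% in these data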;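 also: 0% = DMSO wells with GLD-1 and probe and 100% = wells lacking GLD-1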
MCL1 BIM primary – inhibitors of human MCL1 binding to BIM-BH3 peptide; inhibition, % at 10.9 µM; GST-MCL1 / FITC-Bim-BH3 fluorescence polarization; AID 2057; 320,000 compounds, 0.68% hits;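 active = inhibition above the mean inhibition of all tested compounds plus 3 SD, set per campaign, cut at about 40% in these data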;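 also: 0% = DMSO wells and 100% = unlabeled Bim-BH3 peptide control; higher means more loss of mP so more displacement of Bim peptide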
Starred values were filed as active, the others as inactive. Hits are enriched below; roughly 2.3% of the tested compounds scored in any of these assays.

Screening COc1cc(NC(=O)C/C(C)=N/NC(=O)Cc2ccc(Cl)cc2)c(OC)cc1Cl returned Mcl-1 Bim block 0, Bcl-xL primary 3, Mcl1 Noxa PPI 11, Mcl1 Bid PPI -26, GLD-1 RNA inh 0 and MCL1 BIM primary 8.
For COC1=C/C(=C/c2c(N)n3c(nc2=O)sc2cc(S(C)(=O)=O)ccc23)C=CC1=O the results were Bcl-xL primary -21, Mcl1 Noxa PPI 54*, Mcl1 Bid PPI -9, GLD-1 RNA inh -36 and MCL1 BIM primary -36.
Cc1ccc2cccc(Oc3ncnc4scc(-c5ccc(Cl)cc5)c34)c2n1 was read as Mcl-1 Bim block -8, Bcl-xL primary 4, Mcl1 Noxa PPI 31, Mcl1 Bid PPI 99*, GLD-1 RNA inh 2 and MCL1 BIM primary 2.
`CCN(CC)c1ccc(/C=C(/C#N)c2nc3ccc(C)cc3[nH]2)c(OC(C)C)c1` gave Mcl-1 Bim block -6, Bcl-xL primary 42*, Mcl1 Bid PPI -35, GLD-1 RNA inh 6 and MCL1 BIM primary 24.
For Oc1[nH]c2ccccc2c1/C=N/N1CCCCC1 the results were Mcl-1 Bim block 0, Bcl-xL primary 2, Mcl1 Noxa PPI -6, Mcl1 Bid PPI 93*, GLD-1 RNA inh 2 and MCL1 BIM primary 0.
For Cc1ccc(C(=O)N2CCn3c(C)ccc3C2C)cc1 (stereo unspecified) the results were Mcl-1 Bim block -2, Bcl-xL primary 43*, Mcl1 Noxa PPI -6, Mcl1 Bid PPI -25, GLD-1 RNA inh 15 and MCL1 BIM primary 42*.
`COc1ccc(Cn2c(=O)[nH]c3cc(C(=O)NCCCOC(C)C)ccc3c2=O)cc1` gave Mcl-1 Bim block 1, Bcl-xL primary 4, Mcl1 Noxa PPI -1, Mcl1 Bid PPI -22, GLD-1 RNA inh 4 and MCL1 BIM primary 6.
CC(C)(C)NCC(O)COc1ccccc1C(C)(C)C (stereo unspecified) was read as Mcl-1 Bim block -1, Bcl-xL primary 2, Mcl1 Noxa PPI 54*, Mcl1 Bid PPI -33, GLD-1 RNA inh 3 and MCL1 BIM primary 4.
O=C(Cn1ccccc1=O)NCc1ccc(F)cc1 was read as Bcl-xL primary 3, GLD-1 RNA inh 0 and MCL1 BIM primary 0.
`O=C(CC1C(=O)NCCN1Cc1ccccn1)NCCc1ccccc1F` (stereo unspecified) gave Bcl-xL primary 30*, GLD-1 RNA inh 21 and MCL1 BIM primary 34.
For COc1ccc2nc(C)cc(SCC(=O)Nc3c(C)cc(C)cc3C)c2c1 the results were Mcl-1 Bim block 2, Bcl-xL primary 2, Mcl1 Noxa PPI -4, Mcl1 Bid PPI -9, GLD-1 RNA inh -8 and MCL1 BIM primary -5.
`CN(C)c1ccc(NC(=O)c2cccc(N3C(=O)C4C5C=CC(C5)C4C3=O)c2)cc1` (stereo unspecified) gave Mcl-1 Bim block -2, Bcl-xL primary 3, Mcl1 Noxa PPI 80*, Mcl1 Bid PPI -74, GLD-1 RNA inh -2 and MCL1 BIM primary 0.
Screening COc1cc(OC)cc(-c2c(C#Cc3ccsc3)c3cc(-c4ccc5c(c4)OCCO5)ccc3n2C)c1 returned Bcl-xL primary -7, GLD-1 RNA inh -15 and MCL1 BIM primary -13.
Screening CCOC(=O)c1c(NC(=O)c2cc(-c3cccc(O)c3)on2)sc(C(C)=O)c1C returned Mcl-1 Bim block -1, Bcl-xL primary 7, Mcl1 Noxa PPI 63*, Mcl1 Bid PPI 40, GLD-1 RNA inh 0 and MCL1 BIM primary 2.
For CCOC(=O)/C(C#N)=C\c1ccc(O)c(OC)c1 the results were Mcl-1 Bim block 2, Bcl-xL primary 0, Mcl1 Noxa PPI 22, Mcl1 Bid PPI -36, GLD-1 RNA inh -5 and MCL1 BIM primary -2.
Screening CCOC(=O)c1c(C)[nH]c(C(=O)N(C)CC(=O)Nc2ccc(OC)cc2)c1C returned Bcl-xL primary 5, GLD-1 RNA inh 4 and MCL1 BIM primary 7.
Screening O=C1CC2(CCN(C(=O)c3cccc(F)c3)CC2)Oc2ccccc21 returned Bcl-xL primary 3, GLD-1 RNA inh 4 and MCL1 BIM primary -1.
Screening CCN(C(=O)c1cccc(S(=O)(=O)N(C)C)c1)C12CC3CC(CC(C3)C1)C2 returned Bcl-xL primary 3, GLD-1 RNA inh 5 and MCL1 BIM primary -6.
CCc1ccc2nc(N3C(=O)C(O)=C(C(=O)c4ccco4)C3c3cccs3)sc2c1 (stereo unspecified) was read as Mcl-1 Bim block 1, Bcl-xL primary 2, Mcl1 Noxa PPI 53*, Mcl1 Bid PPI 19, GLD-1 RNA inh -1 and MCL1 BIM primary 7.
`COc1ccc(C(=O)N=c2c(C#N)cc3c(=O)n4cccc(C)c4nc3n2Cc2ccco2)cc1` gave Mcl-1 Bim block -3, Mcl1 Noxa PPI 77* and Mcl1 Bid PPI 20.
O=C(CCN1C(=O)C2C3C=CC(C3)C2C1=O)NCCN1CCCc2ccccc21 (stereo unspecified) was read as Mcl-1 Bim block -2, Bcl-xL primary 34*, Mcl1 Noxa PPI 0, Mcl1 Bid PPI -71, GLD-1 RNA inh 14 and MCL1 BIM primary 31.
COc1cccc(NC(=O)CN(C)CC(=O)Nc2ccc(C)c([N+](=O)[O-])c2)c1 was read as Bcl-xL primary 3, GLD-1 RNA inh 5 and MCL1 BIM primary -5.
For O=C(c1ccc2nc(-c3ccco3)c(-c3ccco3)nc2c1)N1CCN(c2ccccc2)CC1 the results were Mcl-1 Bim block 0, Bcl-xL primary 17, Mcl1 Noxa PPI 52*, Mcl1 Bid PPI -19, GLD-1 RNA inh 13 and MCL1 BIM primary 18.
CC(C)OCCCNC(=O)c1c(N)n(/N=C/c2cccs2)c2nc3ccccc3nc12 was read as Mcl-1 Bim block -4, Bcl-xL primary 0, Mcl1 Noxa PPI 32, Mcl1 Bid PPI 61*, GLD-1 RNA inh 4 and MCL1 BIM primary -10.
Screening CCOc1ccc(C(=O)Nc2cccc(-c3nc4cccnc4o3)c2)cc1Cl returned Mcl-1 Bim block 0, Bcl-xL primary -3, Mcl1 Noxa PPI -4, Mcl1 Bid PPI 51*, GLD-1 RNA inh 1 and MCL1 BIM primary -9.
CC(=O)NC1=C(NC2CCS(=O)(=O)C2)C(=O)c2ccccc2C1=O (stereo unspecified) was read as Mcl-1 Bim block 3, Bcl-xL primary 15, Mcl1 Noxa PPI 94*, Mcl1 Bid PPI -16, GLD-1 RNA inh 1 and MCL1 BIM primary 20.
`CCOc1ccccc1NC(=O)COC(=O)C1CC(=O)N(c2c(C)cccc2C)C1` (stereo unspecified) gave Bcl-xL primary 3, GLD-1 RNA inh -4 and MCL1 BIM primary 0.
COc1ccccc1N1C(=N)S/C(=C\c2ccc(-c3ccccc3C(=O)O)o2)C1=O was read as Mcl-1 Bim block 2, Bcl-xL primary -3, Mcl1 Noxa PPI 53*, Mcl1 Bid PPI -27, GLD-1 RNA inh -25 and MCL1 BIM primary -8.
